Screens as filed in PubChem BioAssay.
Hits are enriched below; roughly 7.3% of the tested compounds scored in any of these assays.
FMDV antiviral – High Throughput Screening for Foot and Mouth Disease Virus Antivirals; FMDV antiviral cell-based qHTS; Potency, µM (series often up to 57.9 µM), without a hit: at the highest dose activity change, negative = inhibition, usual class: inhibitors; 410,000 compounds, 1.2% hits; calls by dose curve; tested in HEK293T cells; also: read-out not given here; potency is read from the fitted curve at half-maximal effect; nearly all actives have a fitted effect of over 45% in size
HCMV antiviral – qHTS Assay for inhibitors of the human cytomegalovirus (HCMV). activity change, negative = inhibition, % at 57.5 µM. HFF cells, HCMV-luciferase reporter, 72 h; hits give low values. AID 1259415, 2018. 410,000 compounds, 4.5% hits; in the data active = activity change below about -60%; inconclusive = no clear call, values can overlap the other calls; inactive = above about -39%
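Inhibition of viral replication was scored as loss of reporter luminescence in HFFs infected with HCMV-luciferase (MOI 1 PFU/cell) for 72 h; compounds tested at 2 doses, normalized to buffer and Salinomycin controls.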
Vaccinia mCherry – qHTS for Stage-Specific Inhibitors of Vaccinia Orthopoxvirus: mCherry Reporter Primary qHTS. 310,000 compounds, 0.63% hits. AID 720579, 2013. Potency, µM (doses to about 36.5 µM), inactives show at the highest dose activity change, negative = inhibition, most hits filed as inhibitors. Vaccinia virus mCherry reporter infection, fluorescence; calls by dose curve; tested in A549 cells; also: potency is read from the fitted curve at half-maximal effect; nearly all actives have a fitted effect of over 35% in size
VACV Venus inh – qHTS for Stage-Specific Inhibitors of Vaccinia Orthopoxvirus: Venus Reporter Primary qHTS. Vaccinia virus Venus reporter expression, fluorescence. Potency, µM (top dose mostly 36.5 µM), without a hit: at the highest dose activity change, negative = inhibition, usual class: inhibitors. 330,000 compounds, 0.46% hits; calls by dose curve; tested in A549 cells; also: potency is read from the fitted curve at half-maximal effect; nearly all actives have a fitted effect of over 30% in size
HCV inhibitor – qHTS Assay for Inhibitors of Hepatitis C Virus (HCV); Potency, µM (series often up to 41.8 µM), inactives show at the highest dose activity change, negative = inhibition, actives largely listed as inhibitors; 340,000 compounds, 3.4% hits; Huh7.5.1 HCVcc-Cre infection, luciferase reporter, 44 h; active = well fitted inhibition curve with a large enough effect; inconclusive = small, poorly fitted or top-dose-only effect, or another doubt; inactive = no such curve, though single readings can be large or run the other way; also: potency is read from the fitted curve at half-maximal effect
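Cells seeded at 1,000/well and cultured 4 h, then compounds added followed by HCVcc-Cre virus (~0.5 moi). After 44 h further culture, luciferase substrate was added, plates held 15 min at room temperature, and luminescence read for 15 sec.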
Numbers without * were called inactive; i = inactive; ? = inconclusive; . = no result given. % is scaled to controls: 0 for no effect and ±100 for the full control effect.

SMILES	FMDV antiviral	HCMV antiviral	Vaccinia mCherry	VACV Venus inh	HCV inhibitor
Cc1ccc(NC(=O)c2cccc(N3CCCS3(=O)=O)c2)cc1	13%	42	-13%	-12%	.
COc1ccc(N2CCN(c3cc(C)nc4ccc(OC)cc34)CC2)cc1	?	-3	-29%	-21%	6.3µM*
COC(=O)c1ccc2c(c1)N(CC(=O)Nc1ccc(C)cc1Cl)C(=O)c1ccccc1S2	-16%	18	-17%	-7%	.
CC[C@H]1Nc2ccc(NC(=O)OC(C)(C)C)cc2[C@@H](NC(=O)OCc2ccccc2)[C@@H]1C	.	31	.	.	.
O=C(CCc1c[nH]c2ccccc12)N1CCC(n2c(C3CCCO3)nc3cc(C(F)(F)F)ccc32)CC1 (configuration not stated)	-6%	.	2%	2%	.
CCn1c(=O)cc(OCC(=O)N2CCN(c3ccc(C(C)=O)cc3)CC2)c2ccccc21	-12%	22	-13%	-4%	.
Cc1nc(Nc2ccc(O)cc2)c2c3c(sc2n1)CCCC3	-21%	-76*	11µM*	?	?
CC(=O)c1cccc(N=c2scc(-c3ccc(S(=O)(=O)N4CCOCC4)cc3)n2CCO)c1	20µM*	-98*	?	?	1µM*
CCOC(=O)N1CCC(NC(=O)C2CCN(C(=O)c3cc4oc(C)cc4n3Cc3c(F)cccc3Cl)CC2)CC1	-8%	-2	.	.	-17%
CC(=O)c1ccc(NC(=O)CN2C(=O)CCc3ccccc32)cc1	-5%	3	-3%	-5%	.
Cc1ccc(C)c(OCC(=O)Nc2ccc3c(c2)OCO3)c1C	0%	67	-16%	?	11µM*
NNC(=O)c1sc2cc(C(F)(F)F)cnc2c1-c1cccnc1	2%	-11	-6%	-5%	4%
COc1ccc(C(C)=O)cc1COC(=O)c1ccc(N)c([N+](=O)[O-])c1	?	18	i	-13%	11µM*
Cc1ccc(NS(=O)(=O)c2ccc3c(c2)NC(=O)CCS3)cc1C	-16%	?	?	0.89µM*	-9%
Cc1cccc(NC(=O)c2ccc(Cl)c(S(=O)(=O)N3CCc4ccccc43)c2)n1	?	-65*	.	.	?
Cc1ccccc1OCC(=O)Nc1nc(-c2ccncc2)cs1	28µM*	-7	i	-16%	?
C[C@@H]1COc2cc(N3CCC[C@@H]3CO)ccc2S(=O)(=O)N1	-8%	5	-1%	-2%	.
Cn1c(C(=O)N2CCCC(C(=O)N3CCN(c4ccccc4)CC3)C2)cc2sccc21 (configuration not stated)	?	-28	-13%	-2%	.
CC1(C)CC2CC(C)(CN2c2ncnc3ccccc23)C1 (configuration not stated)	.	-63*	-17%	?	11µM*
COc1ccc(OCC(O)CNCCOc2ccccc2OC)c(C(C)(C)C)c1 (configuration not stated)	?	-67*	.	.	18µM*
CCN(CC)CCNC(=O)c1cc2c(=O)[nH]c3ccc(C)cc3c2s1	0%	3	-20%	-18%	.
COc1ccc(OC)c(Nc2c3c(nc4ccccc24)CCC3)c1	-24%	-79*	-28%	-25%	?
Oc1cc(-c2nc3ccccc3s2)cc2c1OCCN(Cc1cccn1-c1ncccn1)C2	37%	.	-13%	-1%	.
CCOc1cc(/C=N/NC(=O)c2ccccc2-n2cccc2)ccc1O	-16%	-13	.	.	?
COc1ccc(-c2noc(-c3ccoc3C)n2)cc1OC	65%	57	.	.	-21%
SMILES	FMDV antiviral	HCMV antiviral	Vaccinia mCherry	VACV Venus inh	HCV inhibitor
COc1ccc(CCn2c(O)c(C=Nc3ccc(NC(C)=O)cc3)c(=O)[nH]c2=O)cc1OC	-17%	34	-10%	-6%	11%
CCC1CN(C(=O)NCc2ccccc2)c2cc(Cl)ccc2O1 (configuration not stated)	-6%	-18	-2%	-7%	5.6µM*
Cc1oc(-c2cccc(Cl)c2)nc1CN1CCC(C(=O)N2CCN(c3ccccn3)CC2)CC1	20µM*	.	-27%	-23%	?
O=C(Nc1ccc(C(F)(F)F)cc1)N[C@H]1CC[C@@]23CCCN2C(=O)CCC[C@H]3C1Cc1ccccc1 (some centres not stated)	.	-23	.	.	.
Nc1cc(=O)n(Cc2ccccc2)c(N)c1C(=O)NCc1ccccc1	.	-9	.	.	.
CNC(=S)/N=C/NOCc1ccc(Cl)cc1Cl	?	-78*	-25%	-13%	?
CC(OC(=O)c1ccc2c(c1)OCO2)C(=O)NC1CCCCC1C (configuration not stated)	-14%	?	-11%	-8%	?
COc1cc(/C=N/NC(=O)Cn2ccc(C(F)(F)F)n2)cc(OC)c1OC	-17%	-2	.	.	?
CCOc1ccc(N=Cc2c(O)n(CCc3ccc(OC)c(OC)c3)c(=O)[nH]c2=O)cc1	7.9µM*	18	i	-7%	?
O=C(Nc1ccncc1)c1ccc(Cl)c(S(=O)(=O)N2CCc3ccccc32)c1	?	-69*	-19%	-25%	10µM*
Clc1cccc(C[n+]2cc(-c3ccccc3)n3c2CCC3)c1	-5%	-70*	0%	-29%	8%
CCCCOC(=O)Cn1c(-c2ccccc2)nc2ccccc2c1=O	-24%	-76*	i	-11%	-2%
CCOC(=O)[C@]12Cc3cc4ccccc4cc3[C@H]1N(Cc1ccccc1)C(=O)c1ccccc12	?	-97*	?	?	.
COc1ccccc1-c1ccnc(-n2ncc(C(=O)NCC3(N4CCOCC4)CCCC3)c2C)n1	-3%	.	-14%	-10%	.
OC1CCC(Nc2nccc3[nH]c(-c4ccccc4Cl)nc23)CC1 (configuration not stated)	.	-11	.	.	.
CNC(=O)COC(=O)c1c2c(nc3ccccc13)CCC2	-23%	-13	.	.	5%
CCC(=O)N1CCc2cc(S(=O)(=O)NC(Cc3ccccc3)C(=O)NCc3ccc(F)cc3)ccc21 (configuration not stated)	10%	-3	-2%	-3%	.
Cc1ccc(-n2c(=O)cc(N3CCN(c4ccccc4Cl)CC3)[nH]c2=O)cc1	-22%	3	-2%	-12%	.
COc1ccc(CNC(=O)c2ccc3nc(C(C)C)oc3c2)cc1OC	-23%	8	-21%	-26%	.
C[C@H]1CCC/C=C/[C@@H]2C[C@H](O)C[C@H]2[C@@H](O)/C=C/C(=O)O1	-20%	-76*	-6%	?	?
COc1ccc(CNCCCSc2ncccn2)cc1OC	7%	46	.	.	-7%
O=C(COc1ccccc1F)NC1CC(=O)N(c2ccc3c(c2)OCCO3)C1 (configuration not stated)	-17%	7	-1%	-1%	.
CCC(NC(=O)NNC(N)=S)(C(F)(F)F)C(F)(F)F	-7%	29	?	28µM*	16%
O=C(Nc1ccccn1)NC1CCS(=O)(=O)C1 (configuration not stated)	-19%	-103*	.	.	-1%
CCCN(CCC)c1ncnc2nc[nH]c12	-16%	-88*	?	-27%	-5%
Cc1ccn2cc(-c3ccc4c(c3)NC(=O)CO4)nc2c1	0%	-84*	.	.	1%
